According to PubChem BioAssay AID463190 (Sanford-Burnham Center for Chemical Genomics, 2010):
Screen size: about 330,000 compounds; about 7,300 (2.2%) were called active. This is one part of a sample in which actives are shown more often than they occur. A number with no mark means an inactive call.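 How the source made its calls: active means inhibition of at least 40%; inactive means the rest.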

experiment: growth inhibitors of tim10-1 mutant yeast, primary screen, luminescence, uHTS (AID 463190);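 further: mutant grown at 25 °C; 0% = DMSO wells with yeast and 100% = wells holding no yeast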; conditions: S. cerevisiae tim10-1 ts strain growth, BacTiter-Glo, 24 h; at 20 µM; stronger effect = higher value

Which inhibition does the source give for `COc1ccccc1Cn1c(C)nnc1-c1cnn(C)c1N` here?
The inhibition was 9.92%.

Which inhibition does the source give for `OC1CCCN(c2ncnc3c2nnn3Cc2c(F)cccc2Cl)C1` (stereo not drawn) here?
The inhibition was 14.9%.

Which inhibition does the source give for `O=C(Nc1cccc([N+](=O)[O-])c1)N1CCc2ccccc2C1` here?
The inhibition was 13.3%.

For `COc1ccc(C)cc1Nc1nc(C)nc2c1oc1ccccc12`, which inhibition is on record?
Its inhibition is 40.7% (active).

For `CCOC(=O)C1CCCN(S(=O)(=O)c2ccc3c(c2)C(C)(C)C(=O)N3C)C1` (stereo not drawn), which inhibition is on record?
The inhibition was -10.8%.

Which inhibition does the source give for `Cc1onc(-c2ccccc2Cl)c1C(=O)OCC(=O)c1ccccc1` here?
Its inhibition is 11.7%.

With `C=CCNc1nc(Nc2ccc(Cl)cc2)nc(OC)n1` as the compound, how does the inhibition read?
Its inhibition is 43.2% (active).

With `O=C(Oc1cccc(C(=S)N2CCOCC2)c1)c1cccc(Cl)c1` as the compound, how does the inhibition read?
The inhibition was 39.2%.

With `COc1ccc(-n2nc(C(=O)NCC(=O)N3CCN(c4ccccc4OC)CC3)c3ccccc3c2=O)c(OC)c1` as the compound, how does the inhibition read?
Its inhibition is 1.49%.

For `CC(C)c1cc(CN2CCOCC2)cc(C(C)C)c1O`, which inhibition is on record?
The inhibition was -5.76%.

With `COc1cccc(CNC(=O)C2CCN(S(=O)(=O)c3cccc4cccnc34)CC2)c1` as the compound, how does the inhibition read?
The inhibition was 13.9%.

For `COc1ccc(OC)c(/C(C)=N\NC(=O)c2cc3cc(Cl)ccc3n2C)c1`, which inhibition is on record?
The inhibition was 14.6%.

Which inhibition does the source give for `CC(C)(C)NC(=O)NC(=O)COC(=O)C1(C)CC1(Cl)Cl` (stereo not drawn) here?
The inhibition was 21.3%.

Which inhibition does the source give for `CCN1C(=NCCc2cccnc2)N[C@@H](c2ccccc2)C(C(=O)OC)=C1C` here?
The inhibition was 0.495%.

For `CCOC(=O)CCCCCC(=O)Nc1ccc2c(c1)CC(=O)N([C@@H](C)CO)C[C@H](C)[C@@H](CN(C)Cc1ccccc1)O2`, which inhibition is on record?
The inhibition was -5.39%.

Which inhibition does the source give for `COc1cccc(CNS(=O)(=O)c2cc3c(cc2C)n(C)c(=O)c(=O)n3C)c1` here?
Its inhibition is 8.44%.

With `O=C1C2(c3ccccc3)CN(CCCO)CC1(c1ccccc1)CN(CCCO)C2` as the compound, how does the inhibition read?
Its inhibition is 13.9%.

For `S=C(NCc1ccc(Cl)cc1)NC12CC3CC(CC(C3)C1)C2`, which inhibition is on record?
The inhibition was 51.4% (active).

For `COC(=O)c1cccc([N+](=O)[O-])c1CS(=O)(=O)c1ccc(C)cc1`, which inhibition is on record?
Its inhibition is 24.5%.

With `CCCN(c1ccc(C)cc1)c1nc(=O)c2cccnc2s1` as the compound, how does the inhibition read?
Its inhibition is 15.2%.

With `Cc1ccc(/C=N/NC(=O)c2cc3ccccc3cc2O)o1` as the compound, how does the inhibition read?
Its inhibition is 15.5%.

Which inhibition does the source give for `Cc1ccc(Oc2cnn(-c3ccccc3)c(=O)c2Br)cc1` here?
The inhibition was 42.1% (active).

For `Cc1ccc(Cl)c(NC(=O)CN2CCN(C=O)CC2)c1`, which inhibition is on record?
Its inhibition is -10.1%.

Which inhibition does the source give for `COc1ccccc1N1CCN(C(=O)c2cc3c(-c4ccc(Cl)cc4)nn(C)c3s2)CC1` here?
The inhibition was 15.4%.

For `COc1cccc(C(=O)N/N=C(\C)c2cccc(NC(=O)c3ccc(F)cc3)c2)c1OC`, which inhibition is on record?
The inhibition was 20.1%.

With `COCCCN(C(=S)Nc1c(C)cc(C)cc1C)C(C)c1ccncc1` (stereo not drawn) as the compound, how does the inhibition read?
The inhibition was 21.3%.

With `CCOC(=O)c1c(N)nn(C(=O)c2ccccc2)c1-c1ccccc1` as the compound, how does the inhibition read?
Its inhibition is 41.5% (active).

For `CCOC(=O)c1c(C)oc2cc(Br)c(OCC(N)=O)cc12`, which inhibition is on record?
Its inhibition is 1.54%.

Which inhibition does the source give for `COc1ccc(C2C(C(=O)Nc3ccccc3OC)=C(C)Nc3nnnn32)c(OC)c1` (stereo not drawn) here?
The inhibition was 0.795%.

Which inhibition does the source give for `N/C(=N\OC(=O)/C=C/c1ccccc1)c1ccc(Br)cc1` here?
Its inhibition is 25.9%.

For `COc1ccc(-c2cc3ncccc3cn2)cc1`, which inhibition is on record?
Its inhibition is 8.87%.

With `COc1ccc(OC)c(C(O)c2nc3ccccc3n2C)c1` (stereo not drawn) as the compound, how does the inhibition read?
The inhibition was 12%.

For `Cc1ccccc1NCC(=O)N/N=C\c1ccc([N+](=O)[O-])s1`, which inhibition is on record?
Its inhibition is 53.3% (active).

Which inhibition does the source give for `COc1ccc(-n2c(SCC(=O)NCc3ccco3)nnc2-c2c[nH]c3ccccc23)cc1` here?
Its inhibition is 7.58%.

For `NS(=O)(=O)c1ccc(CCNC(=O)c2nc(CS(=O)(=O)c3ccc(Cl)cc3)no2)cc1`, which inhibition is on record?
The inhibition was -1.2%.

Which inhibition does the source give for `O=C(CCc1ccccc1)Nc1ncc([N+](=O)[O-])s1` here?
Its inhibition is 45.9% (active).

With `COc1ccc2[nH]c(C(=O)N/N=C/c3cc(OC)c(OC)c(OC)c3)cc2c1` as the compound, how does the inhibition read?
Its inhibition is 20.1%.

Which inhibition does the source give for `O=C(CCC1CCCCC1)Nc1cc(C(F)(F)F)ccc1N1CCOCC1` here?
Its inhibition is 27.5%.

For `CCOc1ccc(S(=O)(=O)Nc2nc3cc(OC)ccc3s2)cc1`, which inhibition is on record?
Its inhibition is -15.2%.

With `CC(NC(=S)Nc1ccccc1)C1COc2ccccc2O1` (stereo not drawn) as the compound, how does the inhibition read?
The inhibition was 44.1% (active).

Which inhibition does the source give for `CCOC(=O)c1c(CN(C)C)n(-c2ccccc2)c2cc(Br)c(O)cc12` here?
Its inhibition is 10.1%.

For `O=C(CSc1nnc(Cn2cnc3ccccc32)o1)c1ccccc1`, which inhibition is on record?
The inhibition was 24.1%.

With `CCOc1ccc(C(=O)NC2CCN(C(=O)Nc3ccccc3OC)CC2)cc1` as the compound, how does the inhibition read?
The inhibition was 6.63%.

Which inhibition does the source give for `CSc1nnc(NC(=O)c2nc(S(=O)(=O)Cc3ccc(C)cc3)ncc2Cl)s1` here?
Its inhibition is 41% (active).

For `O=C(/C=C/c1ccc(Cl)cc1Cl)c1cccnc1`, which inhibition is on record?
Its inhibition is 25%.

With `COCCCNS(=O)(=O)c1cccc(S(=O)(=O)c2cccc(S(=O)(=O)NCCCOC)c2)c1` as the compound, how does the inhibition read?
Its inhibition is 2.99%.

For `CCOC(=O)Cc1csc(NC(=O)COc2ccc3c(C)cc(=O)oc3c2)n1`, which inhibition is on record?
The inhibition was 11.9%.

With `Nc1cc(C(F)(F)F)ccc1N1CCOCC1` as the compound, how does the inhibition read?
Its inhibition is 11.6%.

For `O=C1COc2ccc(S(=O)(=O)Nc3ccc(OC(F)(F)F)cc3)cc2N1`, which inhibition is on record?
The inhibition was 18.6%.

With `COc1ccc(/C=C/C(=O)Nc2c(C)nn(C)c2C)cc1COc1ccc(Br)cc1` as the compound, how does the inhibition read?
The inhibition was 29.4%.

For `CCOc1ccc(NC(=O)COc2ccc(C(=O)N3CCC(C(N)=O)CC3)cc2OC)cc1`, which inhibition is on record?
The inhibition was 3.08%.

For `CC1CCCC(C)N1C(=O)CN1CCN(c2nc(-c3ccc(F)cc3)cs2)CC1` (stereo not drawn), which inhibition is on record?
The inhibition was 56.2% (active).

With `CCOC(=O)c1csc(CCNC(=O)c2oc3c(Cl)cc(C)cc3c2C)n1` as the compound, how does the inhibition read?
Its inhibition is 19.2%.

For `CC1(C)CCSC(/C=C/c2ccccc2)=N1`, which inhibition is on record?
The inhibition was 44.4% (active).

With `O=C(NCc1ccccc1Cl)C1CCCO1` (stereo not drawn) as the compound, how does the inhibition read?
Its inhibition is 0.911%.

Which inhibition does the source give for `C=Cn1c(C(=O)O)ccc1-c1ccc(OC)cc1` here?
The inhibition was 4.85%.

With `CC(C)CC(=O)N/C(N)=N/c1nc2ccccc2s1` as the compound, how does the inhibition read?
Its inhibition is 19.6%.

Which inhibition does the source give for `CCOC(=O)Cn1c(O)c(N=NC(=O)CNC(=O)Cc2ccccc2)c2ccccc21` here?
Its inhibition is -11.5%.

Which inhibition does the source give for `O=C(OCC(=O)N1CCCC1=O)c1cc(S(=O)(=O)N2CCOCC2)ccc1Cl` here?
The inhibition was -17.2%.

Which inhibition does the source give for `O=C1Oc2ccccc2C(=O)/C1=C/c1ccccc1O` here?
The inhibition was 62.2% (active).

For `Cn1c(-c2ccco2)nc2cc3ccccc3cc21`, which inhibition is on record?
Its inhibition is 33.2%.

Which inhibition does the source give for `O=S(=O)(Nc1ccccn1)c1cccc(S(=O)(=O)c2ccc(Cl)cc2)c1` here?
Its inhibition is 14.9%.

With `CC(C)C(OC(=O)c1cccs1)C(=O)NC1CCCCC1` (stereo not drawn) as the compound, how does the inhibition read?
Its inhibition is 14.5%.
